# Measured values from PubChem BioAssay AID504725 (Broad Institute, 2011).
# Potency and affinity values are given separately. Activity calls are given as the source filed them. Entries that show only a call come without a potency. No rule for the calls is given here.
# Target: KSHV LANA C-terminal domain (residues 932-1162) binding to LBS DNA (UniProt O40947)
# Experiment: KSHV LANA DNA-binding disruption – biochemical, fluorescence polarization, cherry-picked samples, dose response (AID 504725)
row,SMILES,outcome
1,O=C(CCNc1ccc(Cc2ccncc2)cc1)c1cccc([N+](=O)[O-])c1,inactive
2,COc1ccc(C2c3ccc(O)cc3Oc3ncn(CCCO)c(=N)c32)cc1OC (stereo unspecified),inactive
3,S=c1[nH]nc([C@@H]2C[C@H]2c2ccccc2)n1-c1ccccc1Cl,inactive
4,O=S(=O)(O)c1cccc2cccc(Nc3ccccc3)c12,inactive
5,CCc1nnc(NC(=O)c2cccc(S(=O)(=O)N(C)c3ccccc3)c2)s1,inactive
6,CCN(CCCNC(=O)Cn1cc2c(n1)CCCC2)c1cccc(C)c1,inactive
7,O=C(COC(=O)c1ccc([N+](=O)[O-])o1)NCCCc1ccccc1,inactive
8,CCCCN(C(=O)CSc1nnc(-c2ccc(Cl)cc2)o1)c1c(N)n(CC(C)C)c(=O)[nH]c1=O,inactive
9,Cc1ccc(N(C)C(=O)C2CCCN2S(=O)(=O)c2ccc3c(c2)n(C)c(=O)c(=O)n3C)cc1 (stereo unspecified),inactive
10,COc1ccccc1C(=O)NCC(=O)OCC(=O)N(CC(C)C)c1c(N)n(Cc2ccccc2)c(=O)[nH]c1=O,inactive
11,Cc1ccc(OCC(=O)O/N=C(\N)Cc2ccc([N+](=O)[O-])cc2)cc1C,inactive
12,O=S(=O)(O)c1cc(O)c2cc(Nc3ccccc3)ccc2c1,inactive
13,Cc1cccc(N(Cc2ccccc2)C(=O)C2CCN(C(=O)c3ccccc3C)CC2)c1,inactive
14,CC(C)CC(=O)Nc1nnc(CSCc2ccc(F)cc2)s1,inactive
15,COC(=O)c1c(C)oc2ccc(N(C(C)=O)S(=O)(=O)c3ccccc3)cc12,inactive
16,Cc1ccc(C(CC(=O)N2CCCCC2)c2ccccc2)c(O)c1C (stereo unspecified),inactive
